Results published in the supplement of paper PMC10849652.
About 7,900 targets were measured; listed, in parts, are those with a hit and a random draw of the rest. About 0.6% of all pairs of compound and target were hits.

Legend:
Assay in all cases: log2 fold change, soluble protein after heating vs DMSO (PISA); higher = thermal stabilisation; K562 cells, 10 uM, 30 min; active = over 0.2 and 3.5 SD of the protein, either way, in both replicates (recomputed)
[1] = compound: NC(=O)Nc1cc(-c2cccc(F)c2)sc1C(=O)N[C@H]1CCCNC1
Summary of the method: (§1)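 Soluble protein was quantified by TMTpro 16plex LC-MS/MS after channel sums were equalised. It was obtained as the supernatant after 21,000xg for 90 min from pooled aliquots of K562 cells (2×10^6 cells/mL, 10 μM compound, 30 min) heated for 3 min across 48°C-58°C and extracted in PBS with 0.5% NP-40 at 4°C. Thermal stability values are relative to control samples and come from duplicates. They are given as log2 fold changes.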

[2] = compound: NC(=O)c1cnc(N[C@@H]2CCCC[C@@H]2N)nc1Nc1cccc(-n2nccn2)c1
Summary of the method: as §1

[3] = compound: NC1(c2ccc(-c3nc4ccn5c(=O)[nH]nc5c4cc3-c3ccccc3)cc2)CCC1
Summary of the method: as §1

[4] = compound: NCC(=O)Nc1ccc(-n2nc(C(F)(F)F)cc2-c2ccc3c(ccc4ccccc43)c2)cc1
Summary of the method: as §1

entinostat = compound: Nc1ccccc1NC(=O)c1ccc(CNC(=O)OCc2cccnc2)cc1 [entinostat]
Summary of the method: as §1

vorinostat = compound: O=C(CCCCCCC(=O)Nc1ccccc1)NO [vorinostat]
Summary of the method: as §1

citarinostat = compound: O=C(CCCCCCNC(=O)c1cnc(N(c2ccccc2)c2ccccc2Cl)nc1)NO [citarinostat]
Summary of the method: as §1

silmitasertib = compound: O=C(O)c1ccc2c(c1)nc(Nc1cccc(Cl)c1)c1ccncc12 [silmitasertib]
Summary of the method: as §1

[5] = compound: O=C1NC(=O)C(c2cnc3ccccn23)=C1c1cn2c3c(cc(F)cc13)CN(C(=O)N1CCCCC1)CC2
Summary of the method: as §1

[6] = compound: c1cc(OCCN2CCCCC2)cc(-c2n[nH]c3ccc(-c4nnc[nH]4)cc23)c1
Summary of the method: as §1

entospletinib = compound: c1cn2cc(-c3ccc4cn[nH]c4c3)nc(Nc3ccc(N4CCOCC4)cc3)c2n1 [entospletinib]
Summary of the method: as §1

Measured: log2 fold change

HNRNPK isoform 2 (UniProt P61978)
inactive: [1] -0.045 | [2] -0.086 | [3] -0.073 | [4] -0.093 | entinostat 0.056 | vorinostat 0.065 | citarinostat 0.05 | silmitasertib -0.017 | [5] -0.137 | [6] -0.038 | entospletinib 0.064

ICMT (UniProt O60725)
Sequence of UniProt O60725 (O60725 whole entry, looked up): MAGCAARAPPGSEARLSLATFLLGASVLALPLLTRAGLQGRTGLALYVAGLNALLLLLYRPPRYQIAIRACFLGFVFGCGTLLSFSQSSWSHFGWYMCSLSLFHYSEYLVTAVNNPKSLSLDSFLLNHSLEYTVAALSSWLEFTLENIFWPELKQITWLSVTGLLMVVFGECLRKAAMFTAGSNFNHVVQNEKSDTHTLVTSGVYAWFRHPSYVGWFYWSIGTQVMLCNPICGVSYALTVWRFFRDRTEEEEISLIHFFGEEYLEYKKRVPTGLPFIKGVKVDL
inactive: [1] 0.031 | [2] -0.153 | [3] -0.233 | [4] -0.079 | entinostat 0.007 | citarinostat -0.034 | silmitasertib 0.022 | [5] -0.013 | [6] -0.016 | entospletinib 0.303

ICAM1 (UniProt P05362)
inactive: [1] 0.016 | [2] 0.109 | [3] 0.087 | [4] 0.008 | entinostat -0.026 | vorinostat -0.008 | citarinostat 0.024 | silmitasertib -0.028 | [5] -0.07 | [6] -0.06 | entospletinib -0.007

FERMT3 (UniProt Q86UX7)
Sequence of UniProt Q86UX7 (Q86UX7 whole entry, looked up): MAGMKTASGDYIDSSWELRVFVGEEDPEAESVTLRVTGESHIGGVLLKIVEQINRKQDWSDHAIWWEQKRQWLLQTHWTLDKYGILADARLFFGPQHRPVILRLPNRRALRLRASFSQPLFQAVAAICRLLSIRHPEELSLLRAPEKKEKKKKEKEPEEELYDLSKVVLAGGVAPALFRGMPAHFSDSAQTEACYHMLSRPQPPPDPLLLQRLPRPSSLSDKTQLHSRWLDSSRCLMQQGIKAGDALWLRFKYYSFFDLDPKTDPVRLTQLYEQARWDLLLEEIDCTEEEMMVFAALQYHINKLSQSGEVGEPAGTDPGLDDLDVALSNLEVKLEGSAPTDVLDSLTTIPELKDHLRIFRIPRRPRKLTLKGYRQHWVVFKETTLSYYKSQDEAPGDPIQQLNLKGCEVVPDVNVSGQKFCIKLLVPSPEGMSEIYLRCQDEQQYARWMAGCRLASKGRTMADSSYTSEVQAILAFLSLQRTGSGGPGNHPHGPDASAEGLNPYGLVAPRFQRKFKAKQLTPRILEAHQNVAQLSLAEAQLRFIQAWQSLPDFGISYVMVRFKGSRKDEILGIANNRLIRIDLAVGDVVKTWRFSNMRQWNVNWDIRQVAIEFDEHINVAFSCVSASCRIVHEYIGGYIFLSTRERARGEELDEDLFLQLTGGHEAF
inactive: [1] -0.055 | [2] -0.107 | [3] -0.106 | [4] -0.065 | entinostat 0.032 | vorinostat 0.026 | citarinostat 0.067 | silmitasertib -0.001 | [5] -0.048 | [6] -0.02 | entospletinib -0.005

GUK1 isoform 2 (UniProt Q16774)
Sequence of UniProt Q16774 (Q16774 whole entry, looked up): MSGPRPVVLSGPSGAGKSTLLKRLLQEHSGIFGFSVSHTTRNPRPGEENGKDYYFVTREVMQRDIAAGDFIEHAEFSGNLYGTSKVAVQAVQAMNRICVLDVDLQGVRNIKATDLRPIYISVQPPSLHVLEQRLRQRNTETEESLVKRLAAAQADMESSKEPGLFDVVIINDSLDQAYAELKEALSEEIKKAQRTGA
inactive: [1] -0.126 | [2] -0.029 | [3] -0.059 | [4] -0.064 | entinostat 0.065 | vorinostat -0.002 | citarinostat 0.031 | silmitasertib 0.044 | [5] -0.094 | [6] 0.122 | entospletinib 0.093

GLS (UniProt O94925)
inactive: [1] -0.019 | [2] 0.152 | [3] -0.157 | [4] -0.093 | entinostat 0.039 | vorinostat 0.022 | citarinostat 0.068 | silmitasertib 0.008 | [5] -0.193 | [6] -0.032 | entospletinib 0.022

GCC2 (UniProt Q8IWJ2)
Sequence of UniProt Q8IWJ2 (Q8IWJ2 whole entry, looked up): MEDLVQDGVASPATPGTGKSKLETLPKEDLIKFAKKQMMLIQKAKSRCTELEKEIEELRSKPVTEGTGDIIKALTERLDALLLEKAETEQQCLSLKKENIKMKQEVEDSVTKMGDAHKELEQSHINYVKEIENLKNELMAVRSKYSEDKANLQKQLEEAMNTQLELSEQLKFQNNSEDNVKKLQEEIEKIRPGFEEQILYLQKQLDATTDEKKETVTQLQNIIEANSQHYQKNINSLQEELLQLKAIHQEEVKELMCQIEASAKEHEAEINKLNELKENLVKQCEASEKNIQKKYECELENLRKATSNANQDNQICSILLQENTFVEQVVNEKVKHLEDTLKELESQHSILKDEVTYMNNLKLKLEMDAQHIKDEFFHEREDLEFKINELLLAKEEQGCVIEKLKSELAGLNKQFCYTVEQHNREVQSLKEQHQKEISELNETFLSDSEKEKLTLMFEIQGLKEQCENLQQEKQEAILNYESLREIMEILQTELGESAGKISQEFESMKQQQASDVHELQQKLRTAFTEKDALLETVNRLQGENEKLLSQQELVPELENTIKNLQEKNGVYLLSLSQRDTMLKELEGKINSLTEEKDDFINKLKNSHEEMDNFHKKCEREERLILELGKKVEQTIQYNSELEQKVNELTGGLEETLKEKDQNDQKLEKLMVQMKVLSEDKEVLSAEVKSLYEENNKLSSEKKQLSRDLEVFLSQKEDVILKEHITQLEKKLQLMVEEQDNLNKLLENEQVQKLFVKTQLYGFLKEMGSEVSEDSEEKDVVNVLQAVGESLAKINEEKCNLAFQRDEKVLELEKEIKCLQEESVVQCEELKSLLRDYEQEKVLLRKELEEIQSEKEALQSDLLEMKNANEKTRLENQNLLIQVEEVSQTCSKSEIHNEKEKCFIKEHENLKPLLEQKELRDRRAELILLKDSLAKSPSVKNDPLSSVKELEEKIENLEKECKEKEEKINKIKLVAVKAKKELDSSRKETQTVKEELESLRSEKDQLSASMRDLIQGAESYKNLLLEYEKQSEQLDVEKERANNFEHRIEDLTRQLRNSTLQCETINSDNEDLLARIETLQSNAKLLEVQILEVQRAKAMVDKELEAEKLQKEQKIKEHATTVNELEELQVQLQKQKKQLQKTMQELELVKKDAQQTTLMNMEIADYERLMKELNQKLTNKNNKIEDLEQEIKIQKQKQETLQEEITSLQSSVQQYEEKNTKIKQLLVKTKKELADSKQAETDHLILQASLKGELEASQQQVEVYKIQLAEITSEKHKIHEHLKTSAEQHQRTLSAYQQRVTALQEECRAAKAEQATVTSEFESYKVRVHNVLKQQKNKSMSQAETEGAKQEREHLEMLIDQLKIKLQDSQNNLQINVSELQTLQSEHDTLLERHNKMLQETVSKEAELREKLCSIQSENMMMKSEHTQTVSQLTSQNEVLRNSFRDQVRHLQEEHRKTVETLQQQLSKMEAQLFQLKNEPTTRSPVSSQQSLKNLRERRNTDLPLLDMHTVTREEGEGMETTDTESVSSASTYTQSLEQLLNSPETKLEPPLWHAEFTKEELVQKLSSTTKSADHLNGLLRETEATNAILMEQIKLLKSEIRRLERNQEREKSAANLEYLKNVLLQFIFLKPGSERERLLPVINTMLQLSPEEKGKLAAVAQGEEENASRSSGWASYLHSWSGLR
inactive: [1] -0.009 | [2] -0.005 | [3] 0.081 | [4] 0.009 | entinostat 0.03 | vorinostat -0.002 | citarinostat -0.066 | silmitasertib 0.212 | [5] 0.225 | [6] 0.009 | entospletinib 0.144

GABARAPL1 isoform 2 (UniProt Q9H0R8)
Sequence of UniProt Q9H0R8 (Q9H0R8 whole entry, looked up): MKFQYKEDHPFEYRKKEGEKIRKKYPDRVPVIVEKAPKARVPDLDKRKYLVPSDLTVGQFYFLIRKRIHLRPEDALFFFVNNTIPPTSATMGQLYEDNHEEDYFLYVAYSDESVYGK
inactive: [1] -0.051 | [2] -0.13 | [4] -0.134 | entinostat -0.009 | vorinostat -0.028 | citarinostat 0.038 | silmitasertib -0.083 | [5] -0.049 | [6] 0.021 | entospletinib -0.041
active: [3] -0.252

GSK3B isoform 2 (UniProt P49841)
active: [5] 0.29
inactive: [1] -0.027 | [2] -0.06 | [3] -0.055 | [4] -0.028 | entinostat 0.005 | vorinostat 0.023 | citarinostat 0.047 | silmitasertib 0.012 | entospletinib -0.028

HBQ1 (UniProt P09105)
Sequence of UniProt P09105 (P09105 whole entry, looked up): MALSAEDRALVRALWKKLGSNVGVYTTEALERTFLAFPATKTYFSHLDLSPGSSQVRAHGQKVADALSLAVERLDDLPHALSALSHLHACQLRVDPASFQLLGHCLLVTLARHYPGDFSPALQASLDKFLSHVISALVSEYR
inactive: [1] 0.058 | [2] -0.048 | [3] -0.043 | [4] 0.006 | entinostat 0.014 | vorinostat -0.05 | citarinostat 0.032 | silmitasertib -0.047 | [5] -0.119 | [6] 0.021 | entospletinib 0.001

GLUL (UniProt P15104)
Sequence of UniProt P15104 (P15104 whole entry, looked up): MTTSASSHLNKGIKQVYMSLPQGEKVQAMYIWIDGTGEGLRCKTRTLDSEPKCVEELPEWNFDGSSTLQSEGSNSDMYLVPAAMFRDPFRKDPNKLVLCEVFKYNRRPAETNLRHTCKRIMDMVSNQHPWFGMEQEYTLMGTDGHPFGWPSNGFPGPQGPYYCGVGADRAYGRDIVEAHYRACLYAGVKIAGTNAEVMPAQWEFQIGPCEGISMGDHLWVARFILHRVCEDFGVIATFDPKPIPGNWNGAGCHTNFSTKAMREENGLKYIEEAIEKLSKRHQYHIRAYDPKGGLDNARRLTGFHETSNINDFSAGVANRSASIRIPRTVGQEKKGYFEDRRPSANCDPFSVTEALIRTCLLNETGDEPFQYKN
inactive: [1] 0.059 | [2] -0.104 | [3] 0.061 | [4] 0.018 | entinostat -0.009 | vorinostat 0.04 | citarinostat -0.024 | silmitasertib 0.032 | [5] -0.012 | [6] -0.087 | entospletinib -0.019

GPD1 (UniProt P21695)
inactive: [1] 0.067 | [2] 0 | [3] 0.059 | [4] -0.067 | entinostat -0.068 | vorinostat -0.035 | silmitasertib -0.16 | [5] -0.157

HNRNPUL1 (UniProt Q9BUJ2)
inactive: [1] -0.059 | [2] 0.028 | [3] -0.081 | [4] -0.059 | entinostat -0.012 | vorinostat 0.03 | citarinostat 0.002 | silmitasertib 0.034 | [5] 0.08 | [6] -0.046 | entospletinib -0.029

GOLGB1 isoform 2 (UniProt Q14789)
inactive: [1] 0.106 | [2] -0.062 | [3] -0.044 | [4] 0.026 | entinostat 0.024 | vorinostat -0.019 | citarinostat -0.008 | silmitasertib 0.009 | [5] 0.039 | [6] 0.167 | entospletinib 0.058

GIGYF2 (UniProt Q6Y7W6)
inactive: [1] -0.102 | [2] -0.062 | [3] -0.046 | [4] -0.079 | entinostat 0.024 | vorinostat 0.103 | citarinostat 0.06 | silmitasertib -0.004 | [5] -0.016 | [6] -0.065 | entospletinib -0.02

GNL1 (UniProt P36915)
inactive: [1] -0.045 | [2] -0.071 | [3] -0.114 | [4] -0.019 | entinostat 0.001 | vorinostat 0.008 | citarinostat 0.022 | silmitasertib -0.021 | [5] -0.005 | [6] -0.011 | entospletinib 0.028

IFNGR1 (UniProt P15260)
inactive: [1] -0.116 | [2] -0.068 | [3] 0.27 | [4] 0.051 | entinostat -0.123 | vorinostat 0.058 | citarinostat 0.014 | silmitasertib 0.055 | [5] -0.118 | [6] -0.086 | entospletinib -0.019

FYB1 isoform 3 (UniProt O15117)
inactive: [1] -0.045 | [2] 0.007 | [3] 0.017 | [4] 0.02 | entinostat 0.025 | vorinostat -0.02 | citarinostat 0.093 | silmitasertib -0.097 | [5] -0.037 | [6] -0.002 | entospletinib 0.036

FUCA1 (UniProt P04066)
active: [3] -0.519 | [6] -0.372
inactive: [1] 0.028 | [2] -0.028 | [4] -0.03 | entinostat 0.014 | vorinostat 0.015 | citarinostat 0.096 | silmitasertib 0.019 | [5] -0.043 | entospletinib -0.018

GOPC (UniProt Q9HD26)
inactive: [1] -0.055 | [2] -0.011 | [3] 0.15 | [4] -0.002 | entinostat -0.092 | vorinostat -0.038 | silmitasertib 0.029 | [5] 0.265

FNTB (UniProt P49356)
inactive: [1] -0.024 | [2] 0.09 | [3] 0.162 | [4] -0.035 | entinostat -0.079 | vorinostat -0.038 | citarinostat 0.054 | silmitasertib -0.019 | [5] 0.048 | [6] 0.002 | entospletinib -0.143

GLIPR2 (UniProt Q9H4G4)
Sequence of UniProt Q9H4G4 (Q9H4G4 whole entry, looked up): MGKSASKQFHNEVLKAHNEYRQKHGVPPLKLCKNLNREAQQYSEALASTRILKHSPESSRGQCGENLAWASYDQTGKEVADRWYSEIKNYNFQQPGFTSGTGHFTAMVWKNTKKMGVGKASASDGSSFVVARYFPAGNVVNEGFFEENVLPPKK
inactive: [1] -0.038 | [2] -0.058 | [3] -0.101 | [4] -0.071 | entinostat 0.058 | vorinostat 0.032 | citarinostat -0.029 | silmitasertib 0.112 | [5] -0.017 | [6] -0.037 | entospletinib 0.055

HAT1 (UniProt O14929)
Sequence of UniProt O14929 (O14929 whole entry, looked up): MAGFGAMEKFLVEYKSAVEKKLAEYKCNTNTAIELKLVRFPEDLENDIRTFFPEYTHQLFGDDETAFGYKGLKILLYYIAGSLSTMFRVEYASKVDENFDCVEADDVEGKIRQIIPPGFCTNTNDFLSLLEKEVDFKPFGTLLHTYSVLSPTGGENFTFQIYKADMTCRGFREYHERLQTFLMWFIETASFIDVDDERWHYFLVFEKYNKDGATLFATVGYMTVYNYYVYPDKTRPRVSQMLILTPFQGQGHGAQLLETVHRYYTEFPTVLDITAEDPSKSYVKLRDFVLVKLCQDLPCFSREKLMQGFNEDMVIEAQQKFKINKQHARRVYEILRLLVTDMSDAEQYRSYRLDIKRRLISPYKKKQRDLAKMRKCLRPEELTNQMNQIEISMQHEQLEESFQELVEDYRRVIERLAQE
inactive: [1] 0.002 | [2] 0.006 | [3] -0.076 | [4] 0.01 | entinostat 0.053 | vorinostat 0.001 | citarinostat 0.071 | silmitasertib 0.052 | [5] -0.055 | [6] -0.016 | entospletinib -0.021

HBA1 (UniProt P69905)
Sequence of UniProt P69905 (P69905 whole entry, looked up): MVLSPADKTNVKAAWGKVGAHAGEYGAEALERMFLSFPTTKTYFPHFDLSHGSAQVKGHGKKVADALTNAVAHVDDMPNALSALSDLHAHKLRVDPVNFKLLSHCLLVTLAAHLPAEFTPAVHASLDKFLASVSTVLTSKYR
inactive: [1] 0.016 | [2] 0.032 | [3] 0.003 | [4] 0.103 | entinostat 0.059 | vorinostat -0.031 | citarinostat 0.007 | silmitasertib -0.036 | [5] -0.037 | [6] 0.012 | entospletinib 0.042

FMC1 (UniProt Q96HJ9)
Sequence of UniProt Q96HJ9 (Q96HJ9 whole entry, looked up): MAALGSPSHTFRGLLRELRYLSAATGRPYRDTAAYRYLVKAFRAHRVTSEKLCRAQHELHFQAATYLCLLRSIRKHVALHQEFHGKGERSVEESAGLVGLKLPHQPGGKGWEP
inactive: [1] 0.01 | [2] -0.044 | [3] -0.011 | [4] 0.013 | entinostat -0.042 | vorinostat -0.054 | citarinostat 0.044 | silmitasertib 0.006 | [5] -0.012 | [6] -0.053 | entospletinib 0

GGA2 (UniProt Q9UJY4)
Sequence of UniProt Q9UJY4 (Q9UJY4 whole entry, looked up): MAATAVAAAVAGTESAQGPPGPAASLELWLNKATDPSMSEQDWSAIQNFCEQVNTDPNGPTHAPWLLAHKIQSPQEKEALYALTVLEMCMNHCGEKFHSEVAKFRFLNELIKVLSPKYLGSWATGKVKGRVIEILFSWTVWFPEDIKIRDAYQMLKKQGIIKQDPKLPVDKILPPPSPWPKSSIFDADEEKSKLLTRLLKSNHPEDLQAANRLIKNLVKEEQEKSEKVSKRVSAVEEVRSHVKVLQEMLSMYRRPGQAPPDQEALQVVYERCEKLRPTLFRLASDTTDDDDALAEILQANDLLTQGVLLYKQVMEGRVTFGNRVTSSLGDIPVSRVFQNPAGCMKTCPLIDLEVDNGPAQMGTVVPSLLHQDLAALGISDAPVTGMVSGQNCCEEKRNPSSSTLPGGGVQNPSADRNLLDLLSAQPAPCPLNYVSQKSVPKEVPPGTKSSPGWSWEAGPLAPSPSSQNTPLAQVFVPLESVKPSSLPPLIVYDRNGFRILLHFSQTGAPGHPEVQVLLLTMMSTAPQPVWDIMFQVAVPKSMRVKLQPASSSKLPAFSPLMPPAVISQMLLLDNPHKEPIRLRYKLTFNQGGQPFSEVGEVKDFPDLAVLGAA
inactive: [1] 0.02 | [2] -0.02 | [3] -0.208 | [4] 0.01 | entinostat 0.032 | citarinostat 0.042 | silmitasertib 0.033 | [5] 0.152 | [6] -0.034 | entospletinib -0.117
